Source: PubChem BioAssay (NCI)
About 83,000 compounds went through this panel and 20% of them were active in at least one assay; those are over-represented in the sample as a whole.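 Treatment: one concentration, 48 hours, 96-well format. Scoring: percent growth, with anything below 10 considered active.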 The source made the active and inactive calls.

Tests used:
Assay in all cases: NCI-60 one-dose screen, 48 h (100 = growth as untreated, 0 = no growth, -100 = all killed)
Settings in all cases: 10 µM unless noted
SR leukemia = system: SR leukemia
OVCAR-8 ovarian = system: OVCAR-8 ovarian
OVCAR-5 ovarian = system: OVCAR-5 ovarian
OVCAR-4 ovarian = system: OVCAR-4 ovarian
SK-OV-3 ovarian = system: SK-OV-3 ovarian
IGROV1 ovarian = system: IGROV1 ovarian
OVCAR-3 ovarian = system: OVCAR-3 ovarian
HS 578T breast = system: HS 578T breast
NCI/ADR-RES ovarian = system: NCI/ADR-RES ovarian
RPMI-8226 leukemia = system: RPMI-8226 leukemia

Measured: growth

Cc1ccc(N(CC(=O)Nc2ccc(S(=O)(=O)NC3CCN(C)CC3)cc2)S(=O)(=O)c2ccc(Cl)cc2)cc1
inactive: OVCAR-8 ovarian 96.2% | OVCAR-5 ovarian 91.6% | OVCAR-4 ovarian 87.8% | SK-OV-3 ovarian 105% | IGROV1 ovarian 85.7% | OVCAR-3 ovarian 72.5% | HS 578T breast 69.5% | NCI/ADR-RES ovarian 98.6%
active: SR leukemia 5.99%

COc1ccc(C2NC(=O)Nc3ccccc32)c(OC)c1 (stereo not given)
inactive: SR leukemia 91.7% | OVCAR-8 ovarian 101% | OVCAR-5 ovarian 112% | OVCAR-4 ovarian 105% | SK-OV-3 ovarian 95.3% | IGROV1 ovarian 98.2% | OVCAR-3 ovarian 112% | HS 578T breast 94.8% | NCI/ADR-RES ovarian 99%

Cn1c(=O)c2c(nc(N3CCCC3)n2C)n(C)c1=O
inactive: SR leukemia 100% | OVCAR-8 ovarian 100% | OVCAR-5 ovarian 99.1% | OVCAR-4 ovarian 99.1% | SK-OV-3 ovarian 103% | IGROV1 ovarian 98.5% | OVCAR-3 ovarian 110% | HS 578T breast 105% | NCI/ADR-RES ovarian 103%

CC(c1ccccc1)N1C(=O)C(C2SC(=S)N(C(C)c3ccccc3)C2=O)SC1=S (stereo not given)
inactive: SR leukemia 41.4% | OVCAR-8 ovarian 96.6% | OVCAR-5 ovarian 98.8% | OVCAR-4 ovarian 97.2% | SK-OV-3 ovarian 106% | IGROV1 ovarian 76.5% | OVCAR-3 ovarian 76.8% | HS 578T breast 96% | NCI/ADR-RES ovarian 97.9%

O=C1CCCC=CC[C@H]2C=C(Cl)C(=O)C2=CC[C@H](CCCCC(F)(F)F)OC(=O)CCCC=CC[C@H]2C=C(Cl)C(=O)C2=CC[C@H](CCCCC(F)(F)F)OC(=O)CCCC=CC[C@H]2C=C(Cl)C(=O)C2=CC[C@H](CCCCC(F)(F)F)O1
active: OVCAR-8 ovarian 8.78% [6.25 µM]
inactive: SR leukemia 11.6% [6.25 µM] | OVCAR-5 ovarian 140% [6.25 µM] | OVCAR-4 ovarian 68.7% [6.25 µM] | SK-OV-3 ovarian 119% [6.25 µM] | IGROV1 ovarian 43.7% [6.25 µM] | OVCAR-3 ovarian 14.3% [6.25 µM] | HS 578T breast 81.9% [6.25 µM] | NCI/ADR-RES ovarian 97.6% [6.25 µM]

COc1cccc(-c2nn(-c3ccccc3)cc2-c2ccnc(NCCCNS(=O)(=O)c3ccc(Br)cc3)c2)c1
inactive: SR leukemia 13.3% | OVCAR-8 ovarian 47.9% | OVCAR-5 ovarian 88.2% | OVCAR-4 ovarian 46.5% | SK-OV-3 ovarian 64.8% | IGROV1 ovarian 47.6% | OVCAR-3 ovarian 58.8% | HS 578T breast 66.2% | NCI/ADR-RES ovarian 42%

CCC(CC)C(=O)OC(C)COc1ccc(C(C)(C)C)cc1 (stereo not given)
inactive: SR leukemia 98.2% | OVCAR-5 ovarian 100% | OVCAR-4 ovarian 113% | SK-OV-3 ovarian 102% | IGROV1 ovarian 112% | OVCAR-3 ovarian 107% | HS 578T breast 110% | NCI/ADR-RES ovarian 109%

CCN1CCN(C(=O)[C@]23CCC(C)(C)C[C@@H]2C2=CC[C@@H]4[C@@]5(C)C/C(=C/c6ccncc6)C(=O)C(C)(C)[C@@H]5CC[C@@]4(C)[C@]2(C)CC3)CC1
active: RPMI-8226 leukemia -32.1% | OVCAR-8 ovarian 7.29% | OVCAR-5 ovarian -20.4% | OVCAR-4 ovarian 6.7% | IGROV1 ovarian -9.63% | OVCAR-3 ovarian -85.7% | HS 578T breast -23.6% | NCI/ADR-RES ovarian -49.2%
inactive: SK-OV-3 ovarian 16.2%

N#CC1C(=N)Cc2ccccc2-c2ccccc21 (stereo not given)
inactive: SR leukemia 26.7% | OVCAR-8 ovarian 63.1% | OVCAR-5 ovarian 88.3% | SK-OV-3 ovarian 66.7% | IGROV1 ovarian 45.7% | OVCAR-3 ovarian 41.6% | HS 578T breast 36.5%
active: NCI/ADR-RES ovarian 1.44%

C[N+](C)(CCCCCC[N+](C)(C)C1c2ccccc2-c2ccccc21)C1c2ccccc2-c2ccccc21
inactive: SR leukemia 98.3% | OVCAR-8 ovarian 104% | OVCAR-5 ovarian 108% | OVCAR-4 ovarian 111% | SK-OV-3 ovarian 111% | OVCAR-3 ovarian 104% | HS 578T breast 98.2% | NCI/ADR-RES ovarian 115%

OCC(CO)(CCl)CCl
inactive: SR leukemia 95.6% | OVCAR-8 ovarian 101% | OVCAR-4 ovarian 109% | SK-OV-3 ovarian 88.5% | IGROV1 ovarian 109% | OVCAR-3 ovarian 105% | HS 578T breast 105% | NCI/ADR-RES ovarian 99%

CC(=O)OC(C)COc1ccc(-c2ccccc2)cc1 (stereo not given)
inactive: SR leukemia 97.1% | OVCAR-8 ovarian 95.9% | OVCAR-4 ovarian 106% | SK-OV-3 ovarian 109% | IGROV1 ovarian 112% | OVCAR-3 ovarian 107% | HS 578T breast 103% | NCI/ADR-RES ovarian 118%

Nc1ccc(Cl)cn1
inactive: RPMI-8226 leukemia 101% | OVCAR-8 ovarian 101% | OVCAR-5 ovarian 101% | OVCAR-4 ovarian 97.4% | SK-OV-3 ovarian 93.6% | IGROV1 ovarian 104% | OVCAR-3 ovarian 106% | HS 578T breast 99.7% | NCI/ADR-RES ovarian 98.7%

O=C1c2cccc3cccc(c23)C(=O)N1CC#Cc1ccc2c3c(cccc13)C(=O)N(CCN1CCNCC1)C2=O
active: RPMI-8226 leukemia 8.66%
inactive: OVCAR-8 ovarian 93.9% | OVCAR-5 ovarian 92.1% | OVCAR-4 ovarian 85.3% | SK-OV-3 ovarian 132% | IGROV1 ovarian 91.4% | OVCAR-3 ovarian 106% | HS 578T breast 106% | NCI/ADR-RES ovarian 102%

CCCC1CCCCN1C(=O)OCC(C)C (stereo not given)
inactive: RPMI-8226 leukemia 108% | OVCAR-8 ovarian 105% | OVCAR-5 ovarian 102% | OVCAR-4 ovarian 113% | SK-OV-3 ovarian 110% | IGROV1 ovarian 101% | OVCAR-3 ovarian 112% | HS 578T breast 102% | NCI/ADR-RES ovarian 137%
